PfG6PD inh – PfG6PD enzyme inhibitors, primary screen, biochemical, fluorescence intensity, uHTS; glucose-6-phosphate dehydrogenase-6-phosphogluconolactonase (Plasmodium falciparum 3D7); PfGluPho enzyme, NADPH resazurin-diaphorase fluorescence; inhibition, % at 20 µM; 350,000 tested, 0.78% active; AID 504690, 2011;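 active means inhibition reaching at least a set limit at 20 µM in the primary screen, cut at about 59% in these data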;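 further: 0% = DMSO wells with substrate and 100% = DMSO wells lacking glucose-6-phosphate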
FAS TE block – FAS thioesterase domain inhibitors, primary screen, biochemical, fluorescence intensity, uHTS; recombinant FAS-TE, OMFH fluorogenic substrate, fluorescence endpoint; 360,000 tested, 0.67% active; inhibition, % at 15 µM; Fatty acid synthase (Homo sapiens), P49327;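 active means compounds whose normalised, plate-corrected inhibition of enzyme fluorescence in the single-dose primary screen is 50% or more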;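 further: 0% = DMSO with enzyme and 100% = substrate without enzyme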
CRFBP-R2 block – antagonists of CRF-BP/CRF-R2 complex, primary screen, cell-based, HEK293, calcium dye fluorescence, uHTS; inhibition, % at 11.8 µM; 350,000 tested, 0.59% active; AID 588475, 2011; CRF-induced calcium fluorescence;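 active means inhibition of the ligand-induced calcium signal above about 50% at the single tested concentration, limit read from the data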
CRFR2-BP ag – agonists of CRF-BP/CRF-R2 complex, primary screen, cell-based, HEK293, calcium dye fluorescence, uHTS; CRF-binding protein / CRF receptor 2 complex (human); calcium dye fluorescence (FLIPR); percent of saturating CRF peptide response; activation, % at 13.2 µM; 350,000 tested, 0.46% active;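 active means activation of at least 50%, plus an integration ratio under a set limit after plate pattern correction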;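 further: plate controls were neutral control wells without compound for no effect and CRF at EC100 for full effect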
H9c2 protect – cardioprotection against H2O2-induced cell death, primary screen, uHTS, H9c2 cells, ATPLite luminescence; H9c2 cardiomyocytes, H2O2 injury protection, 2 h; AID 588492, 2011; protection from H2O2 cell death, % at 20 µM; 360,000 tested, 0.63% active;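 active means compounds giving at least 50% protection of heart cells from peroxide-induced death in the single-dose screen, raw or plate-pattern-corrected value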;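 further: 0% = DMSO wells with peroxide and 100% = DMSO wells without peroxide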
aDG glyco act – activators of alpha-DG glycosylation, primary screen, uHTS, Pro5-aDG cells, AlphaScreen. alpha-DG glycosylation AlphaScreen (IIH6); 0% Pro5, 100% B10-LARGE cell signal. activation, % at 10 µM. 360,000 tested, 0.22% active. AID 624168, 2012;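 active means activation of at least 8% versus controls, or a plate z-score of at least 8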;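 further: Pro5 are CHO cells carrying HIG-tagged alpha-DG that lacks glycosylation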
Numbers without * were called inactive; . = no result given. In the library only some 3.2% were active in any assay of this set; here they are far more common.

SMILES | PfG6PD inh | FAS TE block | CRFBP-R2 block | CRFR2-BP ag | H9c2 protect | aDG glyco act
COc1ccc(OC)c(C2CC(=O)N3CN(c4ccccc4)CSC3=C2C#N)c1 (stereo unspecified) | 81* | -1 | 8 | 2 | -6 | 0
COc1cc(Br)cc(/C=C/c2ccc3cccc(O)c3n2)c1O | 25 | 13 | -8 | 0 | 40 | 0
O=C(NC1CCCC1)C(c1ccc(F)cc1)N(C(=O)c1csnn1)C1CC1 (stereo unspecified) | 7 | -3 | -4 | -1 | 8 | 0
O=C(CN1CCN(c2cccc(C(F)(F)F)c2)CC1)Nc1ccc2c(c1)OCCCO2 | 3 | 23 | 8 | 0 | -14 | 0
Cc1c(C(=O)Nc2ccccc2)cnn1-c1ccccc1 | 23 | -2 | 2 | -2 | -7 | 0
CC1=C(C(=O)OC2CCCCC2)C(c2ccc(N(C)C)cc2)NC(=O)N1 (stereo unspecified) | -4 | 8 | 9 | -1 | -17 | 0
COc1ccc(NC(=O)CSc2nnc(-c3cccs3)n2N)c(OC)c1 | 20 | -8 | 3 | 0 | 1 | 0
COc1ccc(C(=O)COC(=O)CCNS(=O)(=O)c2ccc(NC(C)=O)cc2)c(OC)c1 | -5 | -4 | 51* | 1 | -4 | 0
O=C(CCCc1cccs1)Nc1ccc2c(c1)OCO2 | 2 | 4 | 58* | 2 | 1 | 0
O=C(NCCOC(=O)C1COc2ccccc2O1)C1COc2ccccc2O1 (stereo unspecified) | -9 | -4 | 1 | -1 | 5 | 0
O=C(C1CCN(S(=O)(=O)c2ccc(F)cc2)CC1)N1CCCC(C(F)(F)F)C1 (stereo unspecified) | 5 | 0 | -8 | -1 | -9 | 0
CC(C)=C[C@@H]1C[C@H](C)[C@H]2CC[C@H](C)c3c(O)c(O)c(C)c1c32 | 79* | 12 | 0 | -1 | -2 | 0
CCCCCCCCSc1nnc2[nH]c(=O)cc(N)n12 | -8 | -2 | 6 | -1 | 4 | 0
CCNCc1ccccc1OCc1ccccc1 | -21 | 0 | 9 | -1 | 0 | 0
O=[N+]([O-])c1ccc(C=CC=Cc2ccccc2)cc1 | 2 | -6 | 8 | -1 | -4 | 0
N#CC1=C(N)SC(N)=C(C#N)C1Cc1ccccc1 | 27 | -73 | -42 | 47 | -1 | 0
O=C(Nc1cccc(-c2nc3ccccc3s2)c1)c1cc(-n2cnnc2)ccc1Cl | 44 | 33 | 16 | -2 | 76* | 0
COc1ccc(OC)c(NC(=O)c2nc(S(=O)(=O)Cc3ccccc3)ncc2Cl)c1 | 23 | 44 | 62* | -1 | -16 | 0
COc1ccccc1N1CCN(C(=O)C(=O)c2cccc([N+](=O)[O-])c2)CC1 | . | . | . | . | . | 0
Cc1ccc(S(=O)(=O)N[C@H](C(=O)Oc2ccc3c(C(F)(F)F)cc(=O)oc3c2)c2ccccc2)cc1 | 18 | 9 | -20 | 69* | 5 | 0
CC1Cc2ccccc2N1C(=O)CSc1nc2c(c(=O)n(C)c(=O)n2C)n1Cc1ccccc1 (stereo unspecified) | 6 | 40 | 7 | 1 | 72* | 0
O=C1NC(Cc2ccc(O)cc2)c2nc3ccc(F)cc3c(=O)n2-c2cc(Cl)ccc21 (stereo unspecified) | -9 | 0 | 4 | -2 | 32 | 0
CCCC(=O)N(CCN1CCOCC1)c1nc2c(F)cc(F)cc2s1 | 7 | 8 | -7 | 7 | 2 | 0
Cc1ccccc1C(C(=O)NC1CCCC1)N(C(=O)Cc1cccs1)c1ccc2c(c1)OCCO2 (stereo unspecified) | -6 | 54* | 0 | 1 | 30 | 0
Clc1ccc(C2=NCCN2)cc1 | 4 | 3 | 9 | -2 | -5 | 0
SMILES | PfG6PD inh | FAS TE block | CRFBP-R2 block | CRFR2-BP ag | H9c2 protect | aDG glyco act
O=C(/C=C/c1ccccc1)Nc1ccc(C(=O)N2CCCCC2)cc1 | 0 | 9 | -10 | 0 | 6 | 0
COC(=O)c1ccccc1S(=O)(=O)NNC(=O)c1nn(C)c(=O)c2ccccc12 | 0 | -5 | 2 | 1 | 2 | 0
CCCn1c(=O)c(C(=O)Nc2ccccc2)c(O)c2ccccc21 | 9 | 11 | 8 | 1 | 57* | 0
CCOc1ccc(NS(=O)(=O)c2ccc(NC(=O)[C@@H]3CCCC[C@@H]3C(=O)O)cc2)cc1 | 13 | -8 | -225 | 189* | 0 | 0
CC1Cc2ccccc2N1S(=O)(=O)c1cccc(C(=O)NCCCn2ccnc2)c1 (stereo unspecified) | 15 | -12 | -11 | 0 | -9 | 0
O=C1CCCc2c1ccc1ccccc21 | 25 | -4 | 18 | -2 | -3 | 0
C/C(=N\NC(=O)c1cccc(N/N=C(\C)c2ccncc2)c1)c1ccncc1 | 54 | -8 | -15 | 0 | 68* | 0
O=C(Nc1cccc(C(=O)O)c1)/C(=C\c1ccc(F)cc1)NC(=O)c1ccco1 | -4 | -6 | 7 | 1 | -3 | 0
c1ccc2c(c1)nc(Nc1ccc3c(c1)OCO3)c1nnnn12 | 13 | 7 | -12 | 1 | 56* | 0
Cc1cccc(OCCn2c(NC(=O)c3ccco3)nc3ccccc32)c1 | -2 | 18 | -55 | 2 | 62* | 1
Cc1cccc(C(C)C)c1NC(=O)C(C)OC(=O)Cc1n[nH]c(=O)c2ccccc12 (stereo unspecified) | 4 | -5 | -7 | -1 | 71* | 0
C=CCNc1oc(-c2ccc(Cl)cc2)nc1C#N | -23 | 0 | -7 | -7 | 52* | 0
O=C(CCc1nc2ccccc2c(=O)[nH]1)Nc1ccc(F)cc1 | -3 | -14 | 14 | -1 | 62* | 0
Cc1ccnc(NC(=O)c2cccc(S(=O)(=O)N3CCN(c4ccccc4)CC3)c2)c1 | 7 | 24 | 4 | 0 | -12 | 0
Cn1c2ccccc2c2cc(/C=N/NC(=O)c3cc(O)ccc3O)ccc21 | 13 | 10 | 5 | -7 | 53* | -1
